POLI inh = qHTS for Inhibitors of Polymerase Iota; DNA polymerase iota (Homo sapiens), Q9UNA4; Pol iota fluorescent replication assay, 10 min; Potency, µM (highest dose often 115 µM), inactives show at the highest dose activity, negative = inhibition, usual class: inhibitors; 390,000 tested, 1% active; AID 588590, 2011
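Pol iota at 10 nM preincubated 15 min with compounds at room temperature; reaction started with fluorescent substrate, 50 nM final. Fluorescence read kinetically at 0 and 10 min; buffer-only wells as negative control.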
FEN1 inh = qHTS Assay for the Inhibitors of Human Flap endonuclease 1 (FEN1). P39748. Recombinant FEN1 flap cleavage, fluorescence, 15 min. Potency, µM (highest dose often 114 µM), without a hit: top-dose activity change, negative = inhibition, usual class: inhibitors. 390,000 tested, 0.35% active. AID 588795, 2011; note: % is set by controls: 0 for no effect and ±100 for the full control effect; nearly all actives have a fitted effect of over 65% in size
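Read-out was taken twice, immediately and after 15 min, following addition of 50 nM substrate to 10 nM FEN1 that had sat with test compound for 15 min at room temperature. Curves came from a four-parameter Hill model.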
Pol eta inh-1 = qHTS for Inhibitors of Polymerase Eta; recombinant Pol eta, fluorescent DNA replication assay; Potency, µM (titrated, usually from 114 µM), for the others: at the top dose activity change, negative = inhibition, actives largely listed as inhibitors; 390,000 tested, 1.2% active; note: % is set by controls: 0 for no effect and ±100 for the full control effect
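Fluorescent replication assay: 50 nM final substrate added after a 15 min room-temperature compound preincubation with 10 nM enzyme. Signal taken at 0 min and again at 10 min.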
Pol beta inh = qHTS Assay for Inhibitors of DNA Polymerase Beta. Potency, µM (doses to about 114 µM), inactives show top-dose activity change, negative = inhibition, actives largely listed as inhibitors. 340,000 tested, 1.3% active. P06746. Pol beta primer extension/strand displacement, fluorescence kinetic; note: % is set by controls: 0 for no effect and ±100 for the full control effect
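Pol beta (10 nM) and compounds were preincubated 15 min at room temperature, then 50 nM substrate (final) started primer extension/strand displacement. Reads were taken at 0 and 10 min; concentration-response data were fitted to a four-parameter Hill equation.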
POLK inh = qHTS for Inhibitors of Polymerase Kappa. DNA polymerase kappa (Homo sapiens), Q9UBT6. purified Pol kappa, fluorescent DNA synthesis assay, 10 min. Potency, µM (doses to about 107 µM), for the others: at the top dose activity, negative = inhibition, most hits filed as inhibitors. 400,000 tested, 0.53% active. AID 588579, 2011; note: % is set by controls: 0 for no effect and ±100 for the full control effect
Target sequence (Q9UBT6 whole entry, looked up): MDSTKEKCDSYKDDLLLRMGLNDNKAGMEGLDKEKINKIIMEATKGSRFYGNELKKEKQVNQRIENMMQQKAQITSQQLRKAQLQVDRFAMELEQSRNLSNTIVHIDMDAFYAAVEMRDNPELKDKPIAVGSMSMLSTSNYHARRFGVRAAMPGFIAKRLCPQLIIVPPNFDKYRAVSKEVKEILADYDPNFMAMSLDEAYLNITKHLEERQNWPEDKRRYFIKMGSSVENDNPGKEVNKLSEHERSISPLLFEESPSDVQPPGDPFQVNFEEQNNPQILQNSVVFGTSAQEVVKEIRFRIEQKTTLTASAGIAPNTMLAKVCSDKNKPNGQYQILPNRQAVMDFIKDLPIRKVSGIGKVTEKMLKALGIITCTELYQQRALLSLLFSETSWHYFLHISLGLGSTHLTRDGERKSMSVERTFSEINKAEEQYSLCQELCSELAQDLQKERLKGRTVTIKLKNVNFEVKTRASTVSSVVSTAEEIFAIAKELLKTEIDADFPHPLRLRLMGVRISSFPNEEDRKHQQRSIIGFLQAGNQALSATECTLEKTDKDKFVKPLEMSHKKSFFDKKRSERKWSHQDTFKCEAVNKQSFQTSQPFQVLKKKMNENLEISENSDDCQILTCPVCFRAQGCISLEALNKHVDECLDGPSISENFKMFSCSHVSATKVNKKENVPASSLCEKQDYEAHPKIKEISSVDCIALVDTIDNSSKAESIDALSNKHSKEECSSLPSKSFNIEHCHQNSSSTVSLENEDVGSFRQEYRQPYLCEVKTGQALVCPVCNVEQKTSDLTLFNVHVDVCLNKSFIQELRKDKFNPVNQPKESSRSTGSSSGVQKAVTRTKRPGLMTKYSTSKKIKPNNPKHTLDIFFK
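Activity was followed as the change in fluorescence between reads at 0 and 10 min after starting the reaction with 50 nM substrate. Beforehand, 10 nM polymerase had been preincubated with compound for 15 min at room temperature.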
WRN inhibitor = qHTS for Inhibitors of WRN Helicase; Bifunctional 3'-5' exonuclease/ATP-dependent helicase WRN (Homo sapiens), Q14191; 360,000 tested, 0.46% active; WRN helicase unwinding, fluorescent forked duplex, kinetic; AID 651768, 2012; Potency, µM (doses to about 114 µM), inactives show top-dose activity change, negative = inhibition, most hits filed as inhibitors; note: % is set by controls: 0 for no effect and ±100 for the full control effect; nearly all actives have a fitted effect of over 55% in size
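Enzyme (20 nM final) and test compound sit together 15 min at room temperature before substrate addition. Substrate is a single-forked duplex oligonucleotide (100 nM) labelled with fluorophore and quencher, with 2 mM ATP; helicase unwinding raises red fluorescence, read kinetically.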
TbPGK inh = qHTS for inhibitors of Phosphogylcerate Kinase: Hit Validation Screen. 500 tested, 79% active. Potency, µM (top dose mostly 57.5 µM), without a hit: at the highest dose activity change, negative = inhibition, usual class: inhibitors. TbPGK coupled GAPDH assay, Kinase-Glo luminescence. shares compounds with POLK inh. AID 686980, 2013; note: % is set by controls: 0 for no effect and ±100 for the full control effect; nearly all actives have a fitted effect of over 65% in size
Pol iota confirm = qHTS for Inhibitors of Polymerase Iota: Confirmatory Assay for Cherry-picked Compounds; shares compounds with POLK inh; Pol iota primer extension, TAMRA/BHQ fluorescence; Potency, µM, most hits filed as inhibitors; 1,500 tested, 77% active; AID 720496, 2013
Pol eta inh-2 = qHTS for Inhibitors of Polymerase Eta: Confirmatory Assay for Cherry-picked Compounds; 2,600 tested, 64% active; Potency, µM, actives largely listed as inhibitors; shares compounds with Pol eta inh-1; Pol eta primer extension, TAMRA/BHQ fluorescence, 10 min
Starred values were filed as active, the others as inactive; u = inconclusive; x = no result shown; [ ] = dose if it differs, or a comment. Compounds with a hit are over-represented: about 2.4% of the library has one in this group of screens. Calls come from the whole dose curve; as a rule, active = well fitted curve in the direction sought with a large enough effect; inconclusive = small, poorly fitted or top-dose-only effect, or another doubt; inactive = no such curve, though single readings can be large; an effect the other way counts as inactive or inconclusive. Potency is the fitted concentration of half-maximal effect.

SMILES | POLI inh | FEN1 inh | Pol eta inh-1 | Pol beta inh | POLK inh | WRN inhibitor | Pol iota confirm | Pol eta inh-2 | others
CSc1ccc(CCNC(=O)CCc2c(C)nc3c4cccnc4nn3c2C)cc1 | -12% | 9% | -13% | 1% | -12% | x | x | x
Cc1cnc(C(=O)OCc2nc3ccsc3c(=O)[nH]2)cn1 | 16µM* | u | 10µM* | x | 79µM* | 50µM* | 27* | 21*
CSc1nsc(/C=C/Nc2ccc(C(=O)O)cc2)c1C#N | 56% | -7% | 28µM* | 32µM* | -9%[60.1 µM] | -6% | 75* | 43*
CCOC(=O)N1CCN(/[N+]([O-])=N/Oc2ccc(C(F)(F)F)cc2[N+](=O)[O-])CC1 | 12% | 4% | x | x | 3% | x | x | x
CC(=O)Nc1ccc(S(=O)(=O)Nc2cc([N+](=O)[O-])ccc2C)cc1 | 42% | -5% | -1% | 11% | -3% | -30% | x | x
COc1ccc(CNC(=O)COC(=O)c2ccc(S(=O)(=O)NCc3ccco3)cc2)cc1 | 50µM* | 6% | 32µM* | x | u | -9% | u | 67*
O=C1NC(=Nc2ccccc2)S/C1=C\C=C\c1ccco1 | 11µM* | u | 10µM* | 2.5µM* | 20µM* | 50µM* | 38* | 27*
CCCCNC(=O)Cn1c(SCc2ccccc2C)nc2ccncc21 | 16% | -4% | x | x | 6% | x | x | x
c1cc2ccc3ccc(CN4CCOCC4)c4ccc(c1)c2c34 | 10% | -25% | -11% | 29% | -5% | 2% | x | x
C[C@H](C(=O)OCO/N=[N+](\[O-])N1CCCC1)c1cccc2ccccc12 | 35% | u | x | x | -27% | x | x | x
Cc1ccc(CN2[C@H]3CCCC[C@@H]3OCCS2(=O)=O)cc1 | 19% | -3% | x | x | -2% | x | x | x
Cc1cc(N(C)C)cc(C)c1/C=C/c1ccnc2ccccc12 | 15% | -13% | x | x | 0% | x | x | x
COc1ccc(CNc2cccnc2Cl)cc1 | x | x | x | x | x | -2% | x | x
COc1ccc(S(=O)(=O)N(Cc2nc(-c3cccc(C)c3)no2)C2CCCCC2)cc1 | 10% | 14% | -10% | 1% | -22% | x | x | x

Source: PubChem
